Screens (PubChem BioAssay)
ADAM10 inh = inhibitors of human ADAM10; inhibition, % at 7 µM; recombinant ADAM10, EDANS/DABCYL FRET peptide cleavage, 3 h; actives 0.62% (n = 370,000);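 active = inhibition above a per-campaign cutoff equal to the mean of compounds falling between control-based bounds plus 3 SD, cut at about 20% in these data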;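 also: 0% = DMSO wells while the 100% control is not disclosed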
Target sequence (O14672 214-748 limits assumed): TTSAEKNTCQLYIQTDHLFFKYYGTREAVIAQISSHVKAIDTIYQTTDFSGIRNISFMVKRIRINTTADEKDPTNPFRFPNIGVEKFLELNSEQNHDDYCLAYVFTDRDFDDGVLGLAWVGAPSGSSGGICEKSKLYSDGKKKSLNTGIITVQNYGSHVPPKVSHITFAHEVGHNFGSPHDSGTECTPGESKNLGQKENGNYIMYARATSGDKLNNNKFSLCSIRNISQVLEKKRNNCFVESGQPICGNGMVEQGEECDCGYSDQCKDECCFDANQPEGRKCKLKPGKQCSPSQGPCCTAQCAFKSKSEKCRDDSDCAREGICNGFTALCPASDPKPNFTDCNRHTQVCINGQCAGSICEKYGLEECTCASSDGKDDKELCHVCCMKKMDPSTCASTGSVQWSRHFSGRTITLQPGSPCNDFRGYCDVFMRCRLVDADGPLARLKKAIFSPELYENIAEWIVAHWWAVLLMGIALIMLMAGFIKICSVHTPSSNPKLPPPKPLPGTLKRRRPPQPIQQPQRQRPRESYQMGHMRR
ADAM17 inh = inhibitors of human ADAM17. P78536. inhibition, % at 6.95 µM. recombinant ADAM17, EDANS/DABCYL FRET peptide cleavage. actives 0.83% (n = 370,000);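 active = inhibition above the mean of compounds lying between control limits plus 3 SD, set per campaign, cut at about 8.5% in these data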;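 also: 0% = DMSO-only wells as the low control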
FAS-TE inh = FAS thioesterase (human) inhibition. actives 0.67% (n = 360,000). P49327. recombinant FAS-TE, OMFH fluorogenic substrate, fluorescence endpoint. inhibition, % at 15 µM;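 active = compounds whose normalised, plate-corrected inhibition of enzyme fluorescence in the single-dose primary screen is 50% or more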;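 also: 0% = DMSO with enzyme and 100% = substrate without enzyme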
aDG glyco up = increases alpha dystroglycan glycosylation. Pro5-aDG cells, alpha-DG glycosylation AlphaScreen (IIH6); 0% Pro5, 100% B10-LARGE cell signal. activation, % at 10 µM. actives 0.22% (n = 360,000). AID 624168;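 active = activation of at least 8% versus controls, or a plate z-score of at least 8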;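 also: Pro5 are CHO cells carrying HIG-tagged alpha-DG that lacks glycosylation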
NR3A LBD binder = modulates the human NR3A ligand-binding domain. NR3A LBD differential scanning fluorimetry, Tm shift; 0% = protein alone, 100% = glycine-bound protein. Tm shift relative to glycine control, % at 25 µM. actives 2.5% (n = 340,000). AID 1259313;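 active = melting temperature shift of at least 10% of the positive control shift, at one fixed dose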
ADAM10 confirm = confirmation of inhibitors of human ADAM10; shares compounds with ADAM10 inh; ADAM10 QFRET peptide cleavage, EDANS fluorescence; inhibition, % at 6.95 µM; actives 1% (n = 2,100);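 active = inhibition above about 20% chosen separately for each screening run, limit read from the data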;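 also: 0% = DMSO wells and 100% = marimastat wells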
ADAM17 counter = ADAM17 inhibition, counter-screen for ADAM10 exosite hits | shares compounds with ADAM10 inh | ADAM17 QFRET peptide cleavage, EDANS fluorescence | inhibition, % at 6.95 µM | actives 0.5% (n = 2,100);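 active = mean triplicate inhibition above the solvent-only control wells' mean plus 3 SD, cut at about 12% in these data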;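 also: 0% = DMSO wells and 100% = marimastat wells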
ADAM10 ctr = counter-screen for ADAM17 exosite inhibitors: inhibitors of human ADAM10 | recombinant ADAM10, EDANS/DABCYL FRET peptide cleavage, 3 h | inhibition, % at 6.95 µM | shares compounds with ADAM17 inh | actives 47% (n = 2,900);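 active = mean inhibition over the triplicate runs exceeds the activity threshold set in the earlier primary screen, cut at about 20% in these data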;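 also: 0% = DMSO wells and 100% = marimastat wells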
ADAM17 confirm = confirmation of inhibitors of human ADAM17 | shares compounds with ADAM17 inh | recombinant ADAM17, EDANS/DABCYL QFRET peptide cleavage | inhibition, % at 6.95 µM | actives 65% (n = 2,900) | AID 743257;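 active = mean inhibition across replicates above the hit cutoff set in the primary screen, cut at about 8.5% in these data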;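 also: 0% = DMSO wells and 100% = marimastat wells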
* marks the source's active call; other numbers are inactive results; nt = not tested or not shown. The list is not random: actives were taken first. Their share in the collection is about 4%.

SMILES | ADAM10 inh | ADAM17 inh | FAS-TE inh | aDG glyco up | NR3A LBD binder | ADAM10 confirm | ADAM17 counter | ADAM10 ctr | ADAM17 confirm
O=C(CCSc1ccccc1)NC(=O)COC(=O)C1CCCCC1 | 6 | 1 | 0 | 1 | -5 | nt | nt | nt | nt
CCCOc1ccc(/C(O)=C2/C(=O)C(=O)N(CCN3CCOCC3)C2c2ccccc2)cc1 (stereo not given) | 7 | 0 | -2 | 0 | 1 | nt | nt | nt | nt
COc1cccc(-c2cnc(C(O)c3ccc(SC)cc3)[nH]2)c1 (stereo not given) | 10 | 1 | 2 | 0 | nt | nt | nt | nt | nt
CNC(=O)CCc1[nH]c2ccccc2c1Sc1ccccc1 | 20* | 9.1* | 2 | 0 | -4 | 1 | 0 | 4 | 3
C[C@@H]1CCCCO[C@H](CN(C)C(=O)Nc2ccc(C(F)(F)F)cc2)[C@@H](C)CN([C@H](C)CO)C(=O)c2cc(NC(=O)Nc3ccc4c(c3)OCO4)ccc2O1 | 6 | 3 | 2 | 0 | nt | nt | nt | nt | nt
CC(C)CCNC(=O)NC(=O)CSc1nnc(COc2ccccc2Cl)o1 | 23* | 9.8* | -8 | 0 | -20 | 3 | 0 | 6 | 6
Cc1cc(C)cc(NC(=O)CCc2c(C)nn(-c3ccc(N4CCCCC4)nn3)c2C)c1 | 5 | 2 | 16 | 0 | -6 | nt | nt | nt | nt
CCCCC(=O)NC(c1ccc([N+](=O)[O-])cc1)c1c(O)ccc2ccccc12 (stereo not given) | 28* | 11* | 40 | 1 | -1 | 8 | 2 | 36* | 19*
CC(=O)OCc1ccc(C2=CC(=O)CC(C)(C)C2=O)cc1 | -15 | -4 | -4 | 0 | nt | nt | nt | nt | nt
Cc1ccc(NC(=O)c2ccc(S(=O)(=O)N3CCCCC3)cc2)cc1 | 6 | 7 | -3 | 0 | 2 | nt | nt | nt | nt
CC(C)C(NS(=O)(=O)c1c(Cl)cccc1Cl)C(=O)OCC(=O)c1c[nH]c2ccccc12 (stereo not given) | 28* | 15* | 3 | 0 | 23* | 6 | 2 | 19 | 14*
CCSc1nc2ccccc2n1Cc1ccccc1F | -1 | -5 | 6 | 0 | -2 | nt | nt | nt | nt
C[C@@H]1CCCCO[C@@H](CN(C)C(=O)Nc2ccc3c(c2)OCO3)[C@@H](C)CN([C@H](C)CO)C(=O)c2cc(NC(=O)Nc3ccc(C(F)(F)F)cc3)ccc2O1 | 21* | 9.8* | nt | nt | nt | 11 | 2 | 42* | 22*
O=S(=O)(N/N=C/c1cn(Cc2ccccc2)c2ccccc12)c1ccccc1 | 24* | 9.6* | 24 | 0 | 5 | 11 | 4 | 36* | 19*
CCCCNC(=O)C1CCN(Cc2ccc(OCc3ccccc3)cc2)CC1 | 3 | -4 | -1 | 2 | 1 | nt | nt | nt | nt
COc1ccc(NC(=O)c2cc3n(n2)C(C(F)(F)F)CC(c2ccc4c(c2)OCO4)N3)cc1OC (stereo not given) | nt | nt | 19 | 0 | -9 | nt | nt | nt | nt
CCCCc1ccc(NC(=O)CN(C)CC(=O)Nc2ccccc2Cl)cc1 | 34* | 16* | 19 | 0 | -12 | 2 | 1 | 20* | 9.6*
Cc1nc2ccccc2c(=O)n1NC(=O)c1cncc(Br)c1 | -3 | -4 | -3 | 0 | 2 | nt | nt | nt | nt
O=C(NCc1ccccc1)c1onc(CSc2ccccc2)c1C(=O)NCC1CC1 | 25* | 12* | 40 | 0 | -6 | 7 | 3 | 41* | 22*
CN(C)CCCN1C(=O)c2cccc3c(Br)ccc(c23)C1=O | -73 | -27 | -6 | 1 | 0 | nt | nt | nt | nt
Cc1ccc(Cl)cc1NC(=O)CN1CCN(C(=O)C2CCCO2)CC1 (stereo not given) | 3 | 3 | -6 | 0 | -1 | nt | nt | nt | nt
COC(=O)[C@]12C[C@H](CC(=O)NCCCCc3ccccc3)C(=O)N(CCc3ccc(OC)c(OC)c3)C1=C[C@H](C(C)(C)C)O[C@@H]2C | 27* | 9.0* | nt | nt | nt | 6 | 2 | 24* | 13*
N#C/C(=C\c1ccccc1)C(=O)NNS(=O)(=O)c1cccc([N+](=O)[O-])c1 | 69* | 35* | -8 | 0 | -10 | 3 | 1 | 8 | 6
COc1ccc(NC(=O)Nc2ccc3c(c2)C(=O)N([C@H](C)CO)C[C@H](C)[C@@H](CN(C)C(=O)Nc2ccc(C(F)(F)F)cc2)O3)cc1 | 32* | 16* | 14 | 0 | 4 | 5 | 0 | 21* | 12*
Cc1cccc(C(=O)Nc2cccc(NC(=O)c3ccccc3)c2)c1 | 26* | 10* | 10 | 0 | -5 | 3 | 0 | 16 | 11*
SMILES | ADAM10 inh | ADAM17 inh | FAS-TE inh | aDG glyco up | NR3A LBD binder | ADAM10 confirm | ADAM17 counter | ADAM10 ctr | ADAM17 confirm
COc1ccc(C(=O)NCC(c2ccco2)N2CCOCC2)cc1 (stereo not given) | -4 | -3 | -5 | 0 | nt | nt | nt | nt | nt
Cc1ccc(N=Nc2c(N)n[nH]c2N)cc1 | 3 | 2 | -5 | 0 | -2 | nt | nt | nt | nt
COc1ccc(C(C(=O)NC2CCCCC2)N(C(=O)c2sc(C)nc2C)c2ccccc2C)cc1 (stereo not given) | 20* | 9.6* | 40 | 0 | 0 | 2 | 0 | 3 | 4
CCSc1ccc([C@@H]2[C@H]3C(=O)N(C)C(=O)[C@H]3[C@]3(C(=O)OC)CCCCN23)cc1 | 22* | 18* | 11 | 0 | 0 | 3 | 1 | -2 | 5
Cc1ccc2c(c1)-n1c(nc3cc(C)ccc3c1=O)C(Cc1ccccc1)NC2=O (stereo not given) | 21* | 17* | nt | nt | nt | 6 | 2 | 7 | 6
COc1ccc(/C=C(/C(=O)Nc2ccccc2C(=O)NC(C)C)c2ccccc2)cc1 | 20* | 9.6* | 23 | -1 | -12 | 10 | 3 | 15 | 9
COc1ccc(NC(=O)Nc2ccc3c(c2)C(=O)N([C@@H](C)CO)C[C@@H](C)[C@@H](CN(C)S(=O)(=O)c2cccs2)O3)cc1 | 21* | 8.8* | 10 | 0 | 3 | 0 | 0 | 19 | 12*
Cc1ccsc1/C=N/n1c(-c2cc(-c3ccccc3)n[nH]2)n[nH]c1=S | 3 | -1 | 10 | 0 | 1 | nt | nt | nt | nt
Nc1nc(Nc2ccccc2)nc(NCc2ccco2)c1[N+](=O)[O-] | 22* | 9.7* | 24 | 0 | -8 | 2 | 1 | 36* | 19*
CC(O)(c1cccc(F)c1)c1nc(-c2cccc(C(F)(F)F)c2)cs1 (stereo not given) | 23* | 11* | 43 | 0 | nt | 7 | 2 | 45* | 28*
Cc1ccc(C)c(-n2cc(CNCCCn3cccn3)c(-c3ccccc3)n2)c1 | 3 | 3 | -1 | 0 | 1 | nt | nt | nt | nt
